Values joined by “and” are separate entries in the source; they are usually repeats but may differ in a detail not shown here. Equal entries are not always repeated. Records with an inconclusive call do not appear. Active and inactive are the calls of the source. The calls were made as follows: active = hit-call score of the fitted dose curve at least 0.9, where 1 is the maximum; inconclusive = response in the unintended direction; inactive = score below 0.9.

Drawing on PubChem BioAssay (EPA / NIEHS), this text covers outcome and AC50 for 10 molecules.

Assay [1] deals with Cellular tumor antigen p53 (Homo sapiens) (UniProt P04637). Briefly: TOX21_p53_BLA_p2_ratio: Tox21 HCT-116 p53 Agonism Beta-lactamase Assay, Ratio, Phase 2 (AID 2283592). The method, boiled down:
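DMSO-normalized, positive-direction endpoint derived from the 460 nm/530 nm FRET ratio in HCT116 p53 beta-lactamase reporter cells exposed 16 h at 37C and loaded with CCF4-AM for 2 h.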

The target is the same in assay [2]. Briefly: TOX21_p53_BLA_p3_ratio: Tox21 HCT-116 p53 Agonism Beta-lactamase Assay, Ratio, Phase 3 (AID 2283596). The method, boiled down: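 Cells were seeded at 4000/well, rested 5 h at 37C, then dosed with DMSO compound solutions (217-fold dilution) for 16 h. CCF4-AM substrate was loaded for 2 h at room temperature, and the 460/530 nm emission ratio was fitted for gain of signal versus DMSO.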

Assay [3] is described as follows: TOX21_p53_BLA_p4_viability: Viability Assessment in the Tox21 HCT-116 p53 Agonism Beta-lactamase Assay, Phase 4 (AID 2283597).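 Also: hits lower the luminescence signal meaning cytotoxicity.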 The procedure, abridged: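 In this multiplexed secondary endpoint, HCT116 cells (4000 per well, compound at 5 h, 16 h treatment) received CellTiter-Glo after the beta-lactamase read. Luminescence after 30 min RT reflects ATP, and falling signal marks cytotoxicity.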

Assay [4] concerns the target Cellular tumor antigen p53 (Homo sapiens) (UniProt P04637). The experiment in a line: TOX21_p53_BLA_p5_ratio: Tox21 HCT-116 p53 Agonism Beta-lactamase Assay, Ratio, Phase 5 (AID 2283599). The procedure, abridged: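 HCT-116 cells carrying a p53-inducible beta-lactamase reporter were seeded at 4000 cells/well and dosed after 5 h with compound in DMSO (217-fold dilution). After 16 h at 37C, CCF4-AM substrate was added for 2 h, and the 460/530 nm emission ratio was scored as gain-of-signal versus DMSO.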

Assay [5] can be described thus: TOX21_p53_BLA_p5_viability: Viability Assessment in the Tox21 HCT-116 p53 Agonism Beta-lactamase Assay, Phase 5 (AID 2283600). The procedure, abridged:
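Here cell health was gauged by ATP levels in wells holding 4000 cells, each treated 16 h with DMSO-delivered compounds at 217-fold dilution; reduced luminescence marked toxicity.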

The target in assay [6] is Cellular tumor antigen p53 (Homo sapiens) (UniProt P04637). The experiment in a line: TOX21_p53_BLA_p4_ratio: Tox21 HCT-116 p53 Agonism Beta-lactamase Assay, Ratio, Phase 4 (AID 2283601). The method, boiled down: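 HCT116 cells carrying an inducible beta-lactamase reporter were plated at 4000 cells/well, rested 5 h, then exposed to compounds in DMSO (217-fold dilution) for 16 h at 37C. CCF4-AM substrate was loaded 2 h at room temperature; 460/530 nm emission ratio scored gain-of-signal versus DMSO.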

A short description of assay [7]: Tanguay_ZF_120hpf_YSE_legacy: (Legacy) Oregon State University Tanguay Lab 120 Hour Post-fertilization zebrafish Assay for Yolk Sac Edema (AID 2283634).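 As to AC50: actives raise the incidence of yolk sac edema above the DMSO baseline.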 The procedure, abridged: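 Single dechorionated embryos were held in sealed plates at 28C with test chemical (0.64% DMSO final) from 6 hpf until 120 hpf. Edema of the yolk sac was then recorded as a binary endpoint; non-mortality endpoints were skipped for dead embryos.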

A short description of assay [8]: Tanguay_ZF_120hpf_EYE_legacy: (Legacy) Oregon State University Tanguay Lab 120 Hour Post-fertilization zebrafish Assay for Eye Malformation (AID 2283636).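 Also: binary presence or absence of eye malformation scored by brightfield in 120 hpf larvae.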 The method, boiled down:
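Static waterborne exposure of dechorionated zebrafish embryos (strain Tropical 5D), 6 to 120 hpf, sealed plates at 28C, 0.64% DMSO vehicle. Eye malformation is scored as a binary endpoint, with gain of signal analysed relative to DMSO.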

Assay [9] in a line: Tanguay_ZF_120hpf_SNOU_legacy: (Legacy) Oregon State University Tanguay Lab 120 Hour Post-fertilization zebrafish Assay for Snout Malformation (AID 2283637). The procedure, abridged:
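Dechorionated zebrafish, individually housed from 6 hpf in covered, sealed wells at 28C with 0.64% DMSO vehicle, were examined at 120 hpf for snout malformation. Responses were binary and analysed positive-direction relative to DMSO.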

The nature of assay [10]: Tanguay_ZF_120hpf_JAW_legacy: (Legacy) Oregon State University Tanguay Lab 120 Hour Post-fertilization zebrafish Assay for Jaw Malformation (AID 2283638).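 As to AC50: active means more embryos with jaw malformation than DMSO controls.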 The method, boiled down: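 Wild-type 5D embryos, chorion removed at 4 hpf, dosed singly from 6 hpf; 28C static, sealed, foil-covered, to 120 hpf. Endpoint: jaw defect yes/no (brightfield); mortality excludes scoring.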

A short description of assay [11]: Tanguay_ZF_120hpf_OTIC_legacy: (Legacy) Oregon State University Tanguay Lab 120 Hour Post-fertilization zebrafish Assay for Otic Vesicle Malformation (AID 2283639). The procedure, abridged:
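Binary scoring of otic vesicle defects at 120 hpf in zebrafish (Tropical 5D) held under static exposure at 28C, sealed and shaded, with final DMSO 0.64%. Embryos dying by 24 or 120 hpf excluded; fitted positively against DMSO.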

Assay [12] in a line: Tanguay_ZF_120hpf_PE_legacy: (Legacy) Oregon State University Tanguay Lab 120 Hour Post-fertilization zebrafish Assay for Pericardial Edema (AID 2283640).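 As to AC50: potency for increased incidence of pericardial edema versus DMSO baseline.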 The method, boiled down:
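Zebrafish larvae are exposed from early development to 120 hpf at 28C, with 0.64% DMSO final. Each surviving larva receives a yes/no pericardial edema call by brightfield imaging, analysed relative to the DMSO baseline.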

The nature of assay [13]: Tanguay_ZF_120hpf_SOMI_legacy: (Legacy) Oregon State University Tanguay Lab 120 Hour Post-fertilization zebrafish Assay for Somite Malformation (AID 2283647). The method, boiled down:
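Somitogenesis defects are recorded as binary calls in whole larvae at 120 hpf after continuous static chemical exposure starting at 6 hpf in dechorionated 5D embryos. DMSO serves as negative control and baseline.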

A short description of assay [14]: Tanguay_ZF_120hpf_PFIN_legacy: (Legacy) Oregon State University Tanguay Lab 120 Hour Post-fertilization zebrafish Assay for Pectoral Fin Malformation (AID 2283648).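 Also: each larva judged yes or no for fin defect by brightfield with dead larvae skipped.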 The method, boiled down: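 Scoring of pectoral fin malformation was binary, made at 120 hpf on larvae exposed statically from 6 hpf after enzymatic chorion removal. Activity was fitted upward relative to DMSO controls at 0.64% (vol/vol).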

The nature of assay [15]: Tanguay_ZF_120hpf_CFIN_legacy: (Legacy) Oregon State University Tanguay Lab 120 Hour Post-fertilization zebrafish Assay for Caudal Fin Malformation (AID 2283649). The procedure, abridged: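 Single dechorionated 5D wild-type embryos are dosed at 6 hpf (final DMSO 0.64%) and held statically at 28C. Caudal fin malformation is recorded as present or absent at 120 hpf under brightfield, excluding dead embryos.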

Assay [16] can be described thus: TOX21_p53_BLA_p3_viability: Viability Assessment in the Tox21 HCT-116 p53 Agonism Beta-lactamase Assay, Phase 3 (AID 2283593).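 Also: cells exposed to compound for 16 h before reading.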 The procedure, abridged: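 HCT-116 cells (4000/well) rested 5 h at 37C, then got DMSO compounds by pin tool (217-fold dilution) for 16 h at 37C, 5% CO2. After the bla read, CellTiter-Glo was added and luminescence read at 30 min, room temperature.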

Assay [17] in a line: Tanguay_ZF_120hpf_AXIS_legacy: (Legacy) Oregon State University Tanguay Lab 120 Hour Post-fertilization zebrafish Assay for Body Axis Malformation (AID 2283635).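 As to AC50: potency for an increased fraction of larvae scored with body axis malformation.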 The method, boiled down: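 Each dechorionated embryo was exposed alone from 6 hpf, with DMSO at 0.64% (vol/vol) and trimethyltin chloride 5 uM as positive control. Axis malformation was recorded at 120 hpf unless the embryo had died.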

Assay [18] can be described thus: Tanguay_ZF_120hpf_BRAI_legacy: (Legacy) Oregon State University Tanguay Lab 120 Hour Post-fertilization zebrafish Assay for Brain Malformation (AID 2283641). The method, boiled down: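 Static exposure of staged wild-type embryos until 120 hpf, kept at 28C with light excluded and final DMSO of 0.64% (vol/vol). Presence or absence of brain malformation was noted under brightfield; mortality precluded scoring.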

Assay [19] in a line: Tanguay_ZF_120hpf_MORT_legacy: (Legacy) Oregon State University Tanguay Lab 120 Hour Post-fertilization zebrafish Assay for Mortality (AID 2283633).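 As to AC50: fitted as increase in binary mortality versus DMSO negative control.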 The method, boiled down: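 Single dechorionated Tropical 5D embryos were held with test chemical (0.64% DMSO final) from 6 to 120 hpf at 28C under foil. Deaths at 24 or 120 hpf were recorded as binary calls, analysed for increase over DMSO controls.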

The nature of assay [20]: TOX21_p53_BLA_p2_viability: Viability Assessment in the Tox21 HCT-116 p53 Agonism Beta-lactamase Assay, Phase 2 (AID 2283591).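 Also: compound exposure lasted 16 h at 37 °C; actives lower the ATP signal meaning cytotoxicity.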 The method, boiled down: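 HCT-116 p53-bla cells (4000/well) rested 5 h at 37C, then received compounds in DMSO (217-fold dilution) for 16 h at 37C, 5% CO2. After the CCF4 read, CellTiter-Glo was added; ATP luminescence was read after 30 min at room temperature.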

Cellular tumor antigen p53 (Homo sapiens), sequence (P04637 whole entry, looked up): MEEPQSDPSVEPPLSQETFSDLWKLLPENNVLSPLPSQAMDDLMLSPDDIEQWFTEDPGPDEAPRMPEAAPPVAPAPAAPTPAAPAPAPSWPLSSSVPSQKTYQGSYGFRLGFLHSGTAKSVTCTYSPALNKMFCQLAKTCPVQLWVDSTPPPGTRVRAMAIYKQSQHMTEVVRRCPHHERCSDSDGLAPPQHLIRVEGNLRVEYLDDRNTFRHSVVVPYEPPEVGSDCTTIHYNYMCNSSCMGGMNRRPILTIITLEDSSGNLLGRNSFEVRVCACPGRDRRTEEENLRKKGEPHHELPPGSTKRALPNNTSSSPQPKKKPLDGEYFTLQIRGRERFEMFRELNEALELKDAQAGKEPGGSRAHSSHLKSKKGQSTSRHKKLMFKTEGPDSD

In the case of `Cc1ccc(N)cc1`, the result in [1], in assay [2], in assay [3], in [4], in [5] and in [6] was inactive. Further, the outcome in assay [7], in assay [8], in assay [9], in assay [10], in assay [11] and in [12] was inactive. The molecule was classed as inactive in assay [13], in [14] and in assay [15].
In general, AC50 refers to the midpoint of the concentration-response curve, whichever way the signal moves. For the molecule `COC(=O)Nc1nc2ccccc2[nH]1`, the concentration at half-maximal activity (AC50) in assay [1] is 10.1 µM (active) and 7.91 µM (active); in [2] it was 12.9 µM (active) and 8.81 µM (active); in [4], 15 µM (active) and 15.4 µM (active); in assay [6], 9.43 µM (active) and 7.88 µM (active); in assay [7], 47.5 µM (active); in assay [8], 46.4 µM (active). The result in assay [16], in [3], in [17], in [9], in [10] and in assay [11] was inactive. Also, the call in [12], in assay [18], in assay [13], in [14] and in [15] was inactive.
With `N#CC(Br)Br`, the result in assay [19], in [17], in assay [10], in assay [11], in [12] and in assay [13] was inactive. The molecule was called inactive in assay [14] and in assay [15].
For `CCCCC(CC)COC(=O)c1ccc(C(=O)OCC(CC)CCCC)c(C(=O)OCC(CC)CCCC)c1` (stereo not drawn), the result in assay [16], in [2], in [3], in [4], in assay [6] and in [7] was inactive. Moreover, the molecule was called inactive in assay [17], in assay [8], in assay [9], in assay [10], in assay [11] and in assay [12]. Further, the result in assay [13], in [14] and in [15] was inactive.
For the molecule `C[C@]12C=CC3=C4CCC(=O)C=C4CC[C@H]3[C@@H]1CC[C@@H]2O`, the AC50 was 48.8 µM (active) in assay [7]; 27.1 µM (active) in assay [8]; 43.3 µM (active) in [9]; 30.5 µM (active) in [10]; 29.9 µM (active) in [12]; 27.1 µM (active) in [18]. Also, the call in [11], in [13], in assay [14] and in [15] was inactive.
As to `CCOc1cccc(C2(N3CCN(c4ccccc4)CC3)CCC(C)CC2)c1` (stereo not drawn), the outcome in assay [2], in [19], in [7], in [17], in assay [8] and in assay [10] was inactive. The molecule was classed as inactive in assay [11], in assay [12], in assay [13], in assay [14] and in [15].
Regarding `O=[N+]([O-])C(Br)(CO)CO`, the molecule was called inactive in assay [7], in assay [17], in assay [8], in [9], in assay [11] and in [13]. The molecule was called inactive in assay [14] and in assay [15].
In the case of `O=C(N[C@H](c1ccccc1)[C@@H]1CN2CCC1CC2)c1c(Cl)ccc(C(F)(F)F)c1Cl`, the result in [20], in assay [4], in assay [5], in assay [7], in assay [9] and in assay [11] was inactive. Besides, the result in assay [12] and in assay [14] was inactive. Also, the AC50 in assay [6] was 127 µM (active); in assay [19], 26.7 µM (active); in assay [17], 1.27 µM (active).
Regarding `CC(C)(OOC(C)(C)c1ccccc1)c1ccccc1`, the call in assay [16], in assay [3], in assay [4], in [5], in assay [6] and in [7] was inactive. For the same molecule, the call in [17], in assay [8], in [9], in [10], in assay [11] and in [12] was inactive. Besides, the call in assay [18], in assay [13], in assay [14] and in assay [15] was inactive.
As for `O=C1CCCO1`, the result in assay [1], in [16], in assay [2], in assay [3], in [4] and in assay [5] was inactive. Moreover, the result in assay [6], in [7], in [17], in [8], in assay [9] and in assay [10] was inactive. Further, the call in [11], in assay [12], in assay [13], in assay [14] and in assay [15] was inactive.
